Measured values: PubChem BioAssay (NCATS)
Inconclusive results are not listed. The source made the active and inactive calls. Calls come from the whole dose curve; as a rule, active = well fitted cell-killing curve with a large enough effect; inconclusive = small, poorly fitted or top-dose-only effect, or effect the other way; inactive = no such curve, though single readings can be large or run the other way.

Assay: Viability qHTS for spleen associated tyrosine kinase inhibitor (SYKi) naive MV4-11 cells (AID 1963823); note: nearly all actives have a fitted effect of over 40% in size
Details: MV4-11 AML viability, CellTiter-Glo luminescence, 72 h; series mostly up to 45 µM; viability (% of control): at the top concentration
Summary of the method: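 qHTS, SYK inhibitor-naive MV4-11; 500 cells/well; 72 hr compound exposure, 37 C; CellTiter-Glo added, 10 min RT; luminescence read.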
Potency is the fitted concentration of half-maximal effect.

SMILES	viability (% of control)	Potency
CC(=O)/C=C/C1(O)C(C)(C)CC(O)CC1(C)O (stereo unspecified)	67.4% (inactive)	
CC(=O)OCCC(C)CCC1C(C)(O)CCC2C(C)(C)CCCC21C (stereo unspecified)	62.8% (inactive)	
N#CC(CCCN1CCN(/N=C/c2cccnc2)CC1)(c1ccccc1)c1ccccc1		2060 nM (active)
CC1(C)CC[C@]2(C(=O)O[C@@H]3O[C@H](CO)[C@@H](O)[C@H](O)[C@H]3O)CC[C@]3(C)C(=CCC4[C@@]5(C)C[C@@H](O)[C@H](O)C(C)(C)C5CC[C@]43C)C2[C@@H]1O (stereo partly specified)	65.1% [at 17.3 µM] (inactive)	
COc1cccc(C(=O)N2CCN(C(=O)COc3cccc(C)c3)CC2)c1OC	56% (inactive)	
S=c1ssc2c1CCC2	70.5% (inactive)	
COc1c2c(c(C)c3c1C(=O)OC3)OC1(C)CC(O)C3(O)C(C)(C)OC(=O)CCC3(C)C1C2 (stereo unspecified)	65.4% [at 17.3 µM] (inactive)	
CCn1c(=O)c(-c2ccc(-c3cncc(C)n3)cc2Cl)cc2cnc(NCCC3CCN(C)CC3)nc21		1180 nM (active)
C=CC1(C)C=C2C(=O)OC(=O)C3=C(CCCC3(C)C)C2(O)CC1 (stereo unspecified)	61.6% (inactive)	
CN1C2CCC1CC(OC(=O)[C@H](CO)c1ccccc1)C2 (stereo partly specified)		651 nM (active)
C=C1[C@H]2CCC3[C@]4(C)CCC[C@@](C)(C(=O)O)C4CC[C@]3(C2)[C@H]1OC(C)=O (stereo partly specified)	72.9% (inactive)	
C=C(CCO)C(=O)OCC1OCC(OC(=O)C(=C)CCO[C@@H]2O[C@H](CO)[C@@H](O)[C@H](O)[C@H]2O)C(O)C1O (stereo partly specified)	90.6% [at 17.3 µM] (inactive)	
CC(=O)N[C@H]1[C@H](O[C@H]2CC[C@@]3(C)C(CC[C@]4(C)C3CC=C3C5CC(C)(C)CC[C@]5(C(=O)O)[C@H](O)C[C@]34C)C2(C)C)O[C@H](CO[C@@H]2OC[C@H](O)[C@H](O)[C@H]2O[C@@H]2OC[C@@H](O)[C@H](O)[C@H]2O)[C@@H](O)[C@@H]1O (stereo partly specified)	83.2% [at 9.25 µM] (inactive)	
CC1=CC(=O)C2C(C)(C)CC(O)CC2(C)C1CO (stereo unspecified)	68.1% (inactive)	
C[C@]12CCC[C@](C)(C(=O)O)C1[C@@H](O)[C@@H](O)C13CC(CCC12)C(CO)(O[C@@H]1O[C@H](CO)[C@@H](O)[C@H](O)[C@H]1O)C3 (stereo partly specified)	81.5% [at 17.3 µM] (inactive)	
CC1CCC2(O1)C(C)(C)CC(O[C@@H]1O[C@H](CO[C@@H]3OC[C@](O)(CO)[C@H]3O)[C@@H](O)[C@H](O)[C@H]1O)CC2(C)O (stereo partly specified)	88% [at 17.3 µM] (inactive)	

SMILES	viability (% of control)	Potency
COc1c(OC2OC(CO)C(O)C(O)C2O)ccc(O)c1C(=O)OCc1ccccc1O[C@@H]1O[C@H](CO)[C@@H](O)[C@H](O)[C@H]1O (stereo partly specified)	76.3% [at 17.3 µM] (inactive)	
CC(=O)O[C@H]1C[C@@](O)(C(C)C)C2[C@@H](OC(=O)c3ccc(O)cc3)C[C@@]3(C)O[C@H]3C[C@]21C (stereo partly specified)	46.7% [at 17.3 µM] (inactive)	
C=C1C[C@]23C[C@H]1CC[C@H]2[C@]1(C)CCC[C@@](C)(C(=O)O)[C@H]1[C@@H]3C(=O)O	67.2% (inactive)	
C=Cc1cc(O)cc2nc(-c3ccc(O)c(F)c3)oc12		23500 nM (active)
C=C1C(=O)OC[C@H]2C(C(=O)O)=CC3CC(C)(C)C[C@@]132 (stereo partly specified)	86.3% (inactive)	
CC(=O)c1ccc(O[C@@H]2OC[C@@H](O)[C@H](O)[C@H]2O[C@]2(CO)O[C@H](CO)[C@@H](O)[C@@H]2O)c(O)c1	90.7% [at 17.3 µM] (inactive)	
COc1c(C(CC(C)C)OC(C)=O)ccc(Oc2c(O)cc(C)cc2/C=C/C(C)=O)c1C(=O)O (stereo unspecified)	50.6% [at 17.3 µM] (inactive)	
COc1ccccc1NC(=O)OCC1CCN(C(=O)OC(C)(C)C)CC1	61.5% (inactive)	
CC(O)C1CCC2C3CCC4CC(OC5OC(C(=O)O)C(O)C(O)C5O)CCC4(C)C3CCC12C (stereo unspecified)	80.2% (inactive)	
CC12CCC3c4ccc(O)cc4CCC3C1CCC2OC1OC(C(=O)O)C(O)C(O)C1O (stereo unspecified)	72.8% (inactive)	
Nc1c(S(=O)(=O)c2ccccc2)c2nc3ccccc3nc2n1-c1ccc(F)cc1	75.6% (inactive)	
CC(NCc1ccc(OCc2cccc(F)c2)cc1)C(N)=O (stereo unspecified)	65.2% (inactive)	
C=C1CCC2C(C)(C)CC(O)CC2(C)C1CCC(C)CC(=O)O (stereo unspecified)	68.5% (inactive)	
COCCN1CCC(C(=O)NO)(S(=O)(=O)c2ccc(Oc3ccc(OC(F)(F)F)cc3)cc2)CC1		20600 nM (active)
CC(C)=CCC[C@](C)(O[C@@H]1O[C@H](CO[C@@H]2O[C@H](CO)[C@@H](O)[C@H](O)[C@H]2O)[C@@H](O)[C@H](O)[C@H]1O)C1CC[C@]2(C)[C@@H]1[C@H](O)CC1[C@@]3(C)CC[C@H](O[C@@H]4O[C@H](CO)[C@@H](O)[C@H](O)[C@H]4O[C@@H]4O[C@H](CO)[C@@H](O)[C@H](O)[C@H]4O)C(C)(C)[C@@H]3CC[C@]12C (stereo partly specified)	64.5% [at 9.25 µM] (inactive)	
